# In PubChem BioAssay (NCATS):
# Inconclusive results are not listed. Entries that show only a call come without a potency. Activity calls are given as the source filed them. Calls come from the whole dose curve; as a rule, active = well fitted cell-killing curve with a large enough effect; inconclusive = small, poorly fitted or top-dose-only effect; inactive = no such curve, though single readings can be large or run the other way.
# Test: qHTS of pediatric cancer cell lines to identify multiple opportunities for drug repurposing: Primary screen for MG 63 (6-TG R) cells (AID 1347105); note: nearly all actives have a fitted effect of over 50% in size
# Conditions: MG 63 (6-TG R) viability, CellTiter-Glo, 48 h; series mostly up to 46 µM
# Procedure, shortened: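 Phenotypic viability qHTS, 48 h compound exposure, CellTiter-Glo luminescence read-out; multi-concentration dosing so that potency and efficacy derive directly from the primary screen's curves.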
# Potency is the fitted concentration of half-maximal effect.
row,SMILES,Potency
1,CN(C)Cc1ccc(-c2nc3cccc4c3n2CCNC4=O)cc1,inactive
2,Cc1ccc(Nc2cc(-c3cccc(N4C(=O)c5ccccc5C4=O)c3)ncn2)cc1NS(C)(=O)=O,inactive
3,C[C@]12CC[C@@H]3c4ccc(O)cc4CC[C@H]3[C@H]1C[C@@H](O)[C@H]2O,inactive
4,CC1(C)O[C@H]2C[C@@H]3[C@H]4CCC5=CC(=O)C=C[C@]5(C)[C@@]4(F)[C@@H](O)C[C@]3(C)[C@]2(C(=O)CO)O1,inactive
5,O=C(CCN1CCN(C(=O)OCc2cc(Cl)cc(Cl)c2)CC1)c1ccc2[nH]c(=O)oc2c1,inactive
6,CCOc1ccc(Nc2nc(-c3c(C)nc4ccccn34)cs2)cc1,inactive
7,C[C@H](NC(=O)C(=O)Nc1ccccc1C(C)(C)C)C(=O)N[C@@H](CC(=O)O)C(=O)COc1c(F)c(F)cc(F)c1F,14.8 µM (active)
8,O=C(Nc1ccccc1-c1cn2c(CN3CCNCC3)csc2n1)c1cnc2ccccc2n1,23.5 µM (active)
9,CC1(C)S[C@H]2[C@H](NC(=O)[C@@H](N)c3ccc(O)cc3)C(=O)N2[C@@H]1C(=O)O,3.72 µM (active)
10,CC(C)C[C@H](CC(=O)O)C(=O)N[C@@H](Cc1c[nH]c2ccccc12)C(=O)N[C@@H](C)c1ccccc1,inactive
11,Cc1[nH]c(C=C2C(=O)Nc3ccc(S(=O)(=O)Cc4c(Cl)cccc4Cl)cc32)c(C)c1C(=O)N1CCC[C@H]1CN1CCCC1,23.5 µM (active)
12,CN(C[C@@H]1COCCO1)S(=O)(=O)Nc1ccc2ccc3ncc(-c4cnn(C)c4)cc3c(=O)c2c1,inactive
13,O=C(NOCC(O)CO)c1cc(Br)c(F)c(F)c1Nc1ccc(I)cc1F (stereo not given),11.8 µM (active)
14,CC(C)n1cnc2c(NCCCCCCNC(=O)OC(C)(C)C)nc(NCCO)nc21,inactive
15,O=C1C[C@@H](c2ccc(O)cc2)Oc2cc(O)cc(O)c21,inactive
16,CS(=O)(=O)N(Cc1ccco1)CC(O)Cn1c2ccccc2c2ccccc21 (stereo not given),inactive
17,O=C(N[C@@H](c1ccccc1)[C@@H]1CCCCN1)c1cccc(C(F)(F)F)c1Cl,inactive
18,Cc1cccc(Nc2nc(-c3ccncc3)cs2)c1,inactive
19,O=C(O)CCc1nc(-c2ccccc2)c(-c2ccccc2)o1,inactive
20,O=c1c(-c2ccc(O)cc2)coc2cc(OC3O[C@H](CO)[C@H](O)[C@H](O)[C@H]3O)cc(O)c12 (stereo not given in full),inactive
